# An excerpt weighted towards active compounds, which were near 2.1% of everything screened.
# CASP6 VEID inh = human caspase-6 inhibitors, primary screen, biochemical, VEID-R110 fluorescence, single point, set 2; 350,000 compounds, 0.53% hits; purified caspase-6, Z-VEID-R110 cleavage fluorescence; inhibition, % at 12.5 µM; P55212;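 active means mean inhibition across replicates at least about 35%, with every replicate also reaching that limit, limit read from the data; inconclusive means only one of the two criteria met; inactive means neither criterion met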;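 further: 0% = median of neutral control wells and 100% = no fluorescence left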
# Target sequence (P55212 24-179 limits assumed): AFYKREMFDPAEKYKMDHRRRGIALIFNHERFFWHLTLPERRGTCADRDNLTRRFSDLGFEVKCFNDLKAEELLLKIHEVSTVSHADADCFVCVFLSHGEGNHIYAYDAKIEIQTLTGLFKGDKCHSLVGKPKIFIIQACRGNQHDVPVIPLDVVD
# Target sequence (P55212 194-293 limits assumed): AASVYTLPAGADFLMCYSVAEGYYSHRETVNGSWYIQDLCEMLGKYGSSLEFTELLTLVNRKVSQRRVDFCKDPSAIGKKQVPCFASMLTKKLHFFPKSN
# ARNT-TACC3 inh = disruptors of ARNT/TACC3 protein interaction, primary screen, biochemical, AlphaScreen, single concentration | Transforming acidic coiled-coil-containing protein 3 (Homo sapiens), Q9Y6A5 | AlphaScreen His-ARNT PAS-B/GST-TACC3 binding, luminescence; TACC3 fragment carries E629A point mutation | inhibition, % at 9.99 µM | 390,000 compounds, 0.66% hits | AID 623870, 2012;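 active means mean inhibition of replicates at least 50% and at least half of replicates each reaching 50%; inconclusive means half or more replicates reach 50% but mean below 50%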;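 further: 0% = complete ARNT plus TACC3 wells and 100% = ARNT alone without TACC3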
# NSD2 HMT inh = NSD2 histone methyltransferase inhibitors, primary screen, biochemical, AlphaScreen, single concentration, set 2. 310,000 compounds, 0.54% hits. inhibition, % at 12.5 µM. AID 743445, 2014. NSD2 peptide methylation, 120 min. Histone-lysine N-methyltransferase NSD2 (Homo sapiens), O96028; in the data active means inhibition above about 50%
# SIRT5 block = SIRT5 desuccinylase inhibitors, primary screen, biochemical, fluorescence imaging, single point, set 5; inhibition, % at 15 µM; Purified SirT5, succinyl-peptide AMC, trypsin-coupled fluorescence; NAD-dependent protein deacylase sirtuin-5, mitochondrial (Homo sapiens), Q9NXA8; AID 652115, 2013; 330,000 compounds, 1.1% hits; in the data active means inhibition above about 15%; inconclusive means no clear call, values can overlap the other calls
# PfHsp90 yeast 2 = growth inhibition of PfHsp90-expressing yeast, primary screen, antimalarial PfHsp90 inhibitor project, S. cerevisiae, BacTiter-Glo luminescence, single point, set 2. BacTiter-Glo ATP, 48 h; yeast lacking PDR1 and PDR3 efflux regulators. inhibition, % at 9.4 µM. 310,000 compounds, 0.32% hits;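 active means every replicate shows inhibition above about 80%, whatever the replicate mean, limit read from the data; inconclusive means mean inhibition reaches the set limit but some replicate falls short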;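 further: 0% = DMSO neutral controls and 100% = 20 µM radicicol positive controls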
# Active calls of the source: *; ? = inconclusive; nt = no result shown.
SMILES,CASP6 VEID inh,ARNT-TACC3 inh,NSD2 HMT inh,SIRT5 block,PfHsp90 yeast 2
N#C[C@@H]1[C@H](c2ccc(-c3cccc(F)c3)cc2)[C@@H](CO)N1C(=O)NC1CCCCC1,-3.3,nt,nt,-0.6,nt
COc1ccc(C(=O)C2CCN(C(=S)Nc3ccc(F)cc3)CC2)cc1,2.5,-4.3,nt,-2.5,15.5
CCN(CC)c1ccc(/C=N/N=C(N)N)c(O)c1,-1.5,48.1*,24.2,-2.8,12.8
CC1CN(C)C(C)CC1OC(=O)C(c1ccccc1)c1ccccc1 (stereo unspecified),-2.0,nt,11.0,0.2,nt
CC1(C)OC2CC3C4CC(F)C5=CC(=O)C=CC5(C)C4(F)C(O)CC3(C)C2(C(=O)CO)O1 (stereo unspecified),-1.1,-3.0,-9.0,17.5*,-18.9
Oc1c(Br)cc(Br)cc1C=Nc1cccnc1,32.5,21.8,-3.1,3.5,100.8*
CCCC#Cc1ccc2c(c1)O[C@H](CN(C)C(=O)Nc1ccc(OC)cc1)[C@@H](C)CN([C@H](C)CO)S2(=O)=O,-1.8,3.5,nt,12.6,nt
Cc1ccc(S(=O)(=O)N(C)C[C@H]2OCCCC[C@@H](C)Oc3ccc(NS(=O)(=O)c4ccc(Cl)cc4)cc3C(=O)N([C@@H](C)CO)C[C@H]2C)cc1,2.7,10.3,nt,22.1*,nt
O=C(/C=C1\OCc2ccccc21)OCc1ccccc1,16.8,nt,2.9,15.1*,nt
CN(C)CC(=O)Nc1ccc2c(c1)[C@@H]1C[C@H](CC(=O)NCCc3ccccc3)O[C@H](CO)[C@@H]1O2,-0.6,-10.3,nt,2.7,nt
C[C@@H]1CCCCO[C@@H](CN(C)Cc2ccc(C(F)(F)F)cc2)[C@@H](C)CN([C@H](C)CO)C(=O)c2cc(NS(=O)(=O)c3ccc(F)cc3)ccc2O1,-3.6,4.1,nt,4.3,nt
CN(Cc1ccccc1)C(=O)COC(=O)c1cncc(Br)c1,-2.1,-1.9,-5.2,16.8*,-25.9
C[C@@H]1CN([C@H](C)CO)C(=O)c2cccc(NC(=O)CCCCCC(=O)Nc3ccccc3N)c2O[C@H]1CN(C)Cc1ccccc1,1.1,nt,nt,13.0,nt
COc1ccc(NC(=O)Nc2ccc3c(c2)C(=O)N([C@@H](C)CO)C[C@H](C)[C@@H](CN(C)S(=O)(=O)c2ccc(C)cc2)O3)cc1,0.6,0.0,nt,1.5,nt
CC(C)C(=O)N=c1sc2cc(F)cc(F)c2n1C,1.0,0.5,nt,17.1*,-6.6
Cc1ccc(C(=O)C(C)OC(=O)Cc2n[nH]c(=O)c3ccccc23)cc1 (stereo unspecified),3.4,-2.5,1.7,-3.6,17.2
COc1ccc(C2CCCN2C(=O)Nc2ccc(C)c(C)c2)cc1OC (stereo unspecified),3.5,3.3,nt,15.8*,-3.0
CCN(C[C@H]1[C@H](c2ccccc2)[C@H](CO)N1C(C)=O)C(=O)NC(C)C,-0.2,-0.6,nt,1.5,nt
O=C1/C(=C/c2ccc([N+](=O)[O-])cc2)Oc2cc(O)ccc21,2.2,-6.5,4.9,16.0*,-14.6
COc1ccc(CNC(=O)C[C@@H]2CC[C@H](NS(=O)(=O)c3cccc(OC)c3)[C@H](CO)O2)cc1,-1.0,14.3,nt,-6.2,nt
O=C(N[C@H]1CC[C@H](CCNS(=O)(=O)Cc2ccccc2)O[C@H]1CO)c1ccccc1F,-0.9,-2.9,nt,1.7*,nt
C[C@@H]1CCCCO[C@H](CN(C)C(=O)Nc2ccccc2)[C@H](C)CN([C@@H](C)CO)C(=O)c2cc(NS(C)(=O)=O)ccc2O1,0.8,-9.2,nt,-1.2,nt
Cc1ccc(-c2n[nH]c(=S)n2/N=C/c2ccc(C)o2)cc1,nt,-1.7,6.0,nt,10.1
Cc1noc(C)c1S(=O)(=O)Nc1ccc2c(c1)C(=O)N([C@@H](C)CO)C[C@@H](C)[C@H](CN(C)Cc1ccccc1)O2,-1.3,15.1,nt,-3.0,nt
COc1ccc2c(c1)OC[C@H]1[C@H]2N2C(=O)c3cc(Br)ccc3NC(=O)[C@@]2(C)[C@H]1c1ccccc1,nt,-5.1,nt,nt,102.3*
Cc1noc(C)c1NC(=O)N[C@@H]1C=C[C@H](CC(=O)NCCCN(C)C)O[C@@H]1CO,1.7,-6.3,nt,5.5,nt
